Assay results taken from PubChem BioAssay (NCI).
This is part of a sample that, as a whole, favours compounds with a hit. Of some 83,000 tested, about 20% had one in any assay.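 For each line, cells grew in 96-well plates with the test compound present at a single concentration for 48 hours.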 The source made the active and inactive calls. How the source made its calls: active means growth percent below 10; inactive means the rest.

Key:
Assay in all cases: NCI-60 one-dose screen, 48 h (100 = growth as untreated, 0 = no growth, -100 = all killed)
Details in all cases: 10 µM unless noted
T-47D breast = test system: T-47D breast
BT-549 breast = test system: BT-549 breast
MDA-MB-435 melanoma = test system: MDA-MB-435 melanoma
SW-620 colon = test system: SW-620 colon
MCF7 breast = test system: MCF7 breast
HCT-116 colon = test system: HCT-116 colon
HCC-2998 colon = test system: HCC-2998 colon
KM12 colon = test system: KM12 colon

Measured: growth

O=C1c2cccc3c(-c4ccc(-c5nc6c7ccccc7c7ccccc7c6[nH]5)cc4)ccc(c23)C(=O)N1CCN1CCNCC1
active: MCF7 breast -6.7% | HCT-116 colon -12.3%
inactive: T-47D breast 67.5% | BT-549 breast 95.4% | MDA-MB-435 melanoma 100% | SW-620 colon 25.2% | HCC-2998 colon 85.5% | KM12 colon 21.6%

NC(N)=N/N=C(/c1ccccc1)c1ccc(N)cc1
inactive: T-47D breast 107% | BT-549 breast 72.7% | MDA-MB-435 melanoma 91.2% | SW-620 colon 111% | MCF7 breast 97% | HCT-116 colon 115% | HCC-2998 colon 103% | KM12 colon 112%

N=C(N)c1ccc(-c2ccc(-c3ccc(Cl)c(Cl)c3)o2)nc1
inactive: T-47D breast 85.9% | BT-549 breast 94.9% | HCC-2998 colon 77.8%
active: MDA-MB-435 melanoma -52.1% | SW-620 colon -69.8% | MCF7 breast -76.8% | HCT-116 colon -57.8% | KM12 colon -15%

Cn1nnnc1-c1ccc(N)cc1
inactive: T-47D breast 87.2% | BT-549 breast 93.4% | MDA-MB-435 melanoma 99.5% | SW-620 colon 104% | MCF7 breast 90.9% | HCT-116 colon 84.6% | HCC-2998 colon 100% | KM12 colon 99.4%

COc1cc(C(=O)/C=C/c2c(-c3ccc(F)cc3)nc3ncccn23)cc(OC)c1OC
inactive: T-47D breast 59.8% | BT-549 breast 32.5% | MDA-MB-435 melanoma 11.9% | SW-620 colon 32.2% | MCF7 breast 10% | HCT-116 colon 17.7% | HCC-2998 colon 44.1% | KM12 colon 22.3%

CC(C)CCC[C@@H](C)[C@H]1CCC2C3=CCC4C(=O)C=CC(=O)C4C3CC[C@@]21C (stereo partly specified)
active: T-47D breast -18.9% | BT-549 breast -1.63% | MDA-MB-435 melanoma 5.05% | SW-620 colon -10.1% | MCF7 breast 8.65% | HCT-116 colon -75.5% | KM12 colon 7.56%
inactive: HCC-2998 colon 12.4%

Cc1ccc(/C(=N\N=C(N)N)c2ccccc2)cc1
inactive: T-47D breast 23% | BT-549 breast 37.5% | SW-620 colon 30.3%
active: MDA-MB-435 melanoma 0.321% | MCF7 breast 5.02% | HCT-116 colon -66.6% | HCC-2998 colon -3.26% | KM12 colon 2.94%

CN(CCC(=O)/C(=C\c1ccccc1)c1ccc(Cl)cc1)Cc1ccccc1
active: MDA-MB-435 melanoma 1.24% | SW-620 colon 4.45% | HCT-116 colon 2.49%
inactive: T-47D breast 15.3% | BT-549 breast 12.7% | MCF7 breast 28.3% | HCC-2998 colon 105% | KM12 colon 67.1%

COc1ccc(C(=O)/C=C/C23c4ccccc4C(c4ccccc42)C2C(=O)NC(=O)C23)cc1 (stereo unspecified)
inactive: T-47D breast 86.2% | BT-549 breast 97.1% | MDA-MB-435 melanoma 101% | SW-620 colon 110% | MCF7 breast 89% | HCT-116 colon 83.2% | HCC-2998 colon 100% | KM12 colon 97.3%

CN(CCCCCCCCNc1ccnc2ccccc12)Cc1ccc(-c2ccc(-c3ccc(C#N)cc3)s2)cc1
active: T-47D breast -33.6% | BT-549 breast -30.1% | MDA-MB-435 melanoma -91.6% | SW-620 colon -76.3% | MCF7 breast -76.5% | HCT-116 colon -86.5% | HCC-2998 colon -89.6% | KM12 colon -68.6%

CCCCN(Cc1ccc(C(=O)NO)cc1)C(=O)Nc1ccc(OCCCCCCCCCn2cc(CCCCC(=O)N[C@H](C(=O)N3C[C@H](O)C[C@H]3C(=O)NCc3ccc(-c4scnc4C)cc3)C(C)(C)C)nn2)cc1
active: MCF7 breast 8.44%
inactive: T-47D breast 32.2% | BT-549 breast 42.2% | MDA-MB-435 melanoma 34.8% | SW-620 colon 30.7% | HCT-116 colon 20.9% | HCC-2998 colon 57.2% | KM12 colon 22.1%

O=[N+]([O-])c1ccccc1C(O)Cc1ccc2ccccc2n1 (stereo unspecified)
inactive: T-47D breast 88.6% | BT-549 breast 109% | MDA-MB-435 melanoma 103% | SW-620 colon 96.7% | MCF7 breast 83.2% | HCT-116 colon 93% | HCC-2998 colon 114% | KM12 colon 87.6%

CCCCCCCC/C=C\CCCCCCCC(=O)Oc1cccc2cccnc12
inactive: T-47D breast 54.6% | BT-549 breast 65.6% | MDA-MB-435 melanoma 82.9% | SW-620 colon 59.4% | MCF7 breast 89.4% | HCT-116 colon 32.2% | HCC-2998 colon 106% | KM12 colon 104%

Nc1ccn(C2OC(F)(CO)C(O)C2F)c(=O)n1 (stereo unspecified)
inactive: T-47D breast 55.3% | BT-549 breast 44.4% | MDA-MB-435 melanoma 52.9% | SW-620 colon 52.1% | MCF7 breast 21.7% | HCT-116 colon 35.3% | HCC-2998 colon 48.3% | KM12 colon 59.2%

COc1c(C)cnc(CSc2nc(-c3ccc(C)cc3)cn2-c2ccc(Cl)cc2)c1C
inactive: T-47D breast 88.1% | BT-549 breast 102% | MDA-MB-435 melanoma 110% | SW-620 colon 100% | MCF7 breast 102% | HCT-116 colon 79.8% | HCC-2998 colon 106% | KM12 colon 105%

CCCCN1CCN(c2ccc3nc(-c4ccc5nc(-c6ccc(OCC)c(OCC)c6)[nH]c5c4)[nH]c3c2)CC1
inactive: T-47D breast 39.9%
active: BT-549 breast -23% | MDA-MB-435 melanoma -41.2% | SW-620 colon -80.3% | MCF7 breast -69.6% | HCT-116 colon -79.7% | HCC-2998 colon -80.4% | KM12 colon -65.6%

Cc1cc(=O)[nH]c(N/N=C/c2cc(Br)ccc2O)n1
inactive: T-47D breast 25% | BT-549 breast 17.2% | MDA-MB-435 melanoma 47.3% | SW-620 colon 40.3% | HCC-2998 colon 32.5% | KM12 colon 34.6%
active: MCF7 breast 1.32% | HCT-116 colon 5.04%

COc1cc2c(=O)n(CCCn3ccnc3)c3c4cc5c(cc4ccc3c2cc1OC)OCO5
inactive: BT-549 breast 28.4% | SW-620 colon 11% | HCC-2998 colon 33.3%
active: T-47D breast -10.9% | MDA-MB-435 melanoma -25.3% | MCF7 breast 4.23% | HCT-116 colon -62.1% | KM12 colon 8.03%

NC(=S)c1csc(CCNC(=O)c2ccccc2)n1
inactive: T-47D breast 103% | BT-549 breast 96.5% | MDA-MB-435 melanoma 110% | SW-620 colon 105% | MCF7 breast 90.7% | HCT-116 colon 97.6% | HCC-2998 colon 103% | KM12 colon 109%

CCN(CC)CC(O)CNc1c2ccc(Cl)cc2nc2ccc(OC)cc12 (stereo unspecified)
inactive: T-47D breast 49.7% | BT-549 breast 42.9%
active: MDA-MB-435 melanoma -72.1% | SW-620 colon -37% | MCF7 breast -0.467% | HCT-116 colon -32.1% | HCC-2998 colon -92.2% | KM12 colon -30.9%

Cc1ccc(S(=O)(=O)N(CC[C@@H]2C[C@H]2c2cc3ccccc3o2)C(=O)NC2CCCCC2)cc1
inactive: T-47D breast 70.9% | BT-549 breast 112% | MDA-MB-435 melanoma 101% | SW-620 colon 92.1% | MCF7 breast 93.4% | HCT-116 colon 85% | HCC-2998 colon 101% | KM12 colon 105%

COc1ccc(-c2nnc(-c3ccc4c(c3)nc(-c3ccccc3)n4C3CCCCC3)o2)cc1
active: T-47D breast 4.1%
inactive: BT-549 breast 30.9% | MDA-MB-435 melanoma 59.6% | SW-620 colon 71.3% | MCF7 breast 33.2% | HCT-116 colon 34.7% | HCC-2998 colon 81.5% | KM12 colon 39.9%

CN(C)c1ccc(-c2cc(-c3ccc(Nc4nc(Nc5ccccc5)nc(Nc5ccc(Cl)cc5)n4)cc3)nc(N)n2)cc1
inactive: T-47D breast 29.3% | BT-549 breast 51.4% | MDA-MB-435 melanoma 49.2% | SW-620 colon 67.9% | MCF7 breast 19.1% | KM12 colon 36.6%
active: HCT-116 colon 7.76% | HCC-2998 colon -8.31%

COc1cc(/C=C/c2nc(Nc3ccc(S(=O)(=O)Nc4cc(C)on4)cc3)c3ccccc3n2)ccc1O
active: MDA-MB-435 melanoma -44.1%
inactive: T-47D breast 58.4% | BT-549 breast 107% | SW-620 colon 39.1% | MCF7 breast 30.7% | HCT-116 colon 54.6% | HCC-2998 colon 81.9% | KM12 colon 31.8%

NC(=O)CC1(O)C=C(Br)C(=O)C(Br)=C1
active: SW-620 colon -36.1% | HCT-116 colon -61.9%
inactive: T-47D breast 31% | BT-549 breast 28.8% | MDA-MB-435 melanoma 32.4% | MCF7 breast 25.6% | HCC-2998 colon 76.3% | KM12 colon 109%

O=C1Nc2ccccc2/C1=N/N=C/c1c[nH]c2ccccc12
inactive: T-47D breast 61% | BT-549 breast 92.7% | MDA-MB-435 melanoma 73.8% | SW-620 colon 71.5% | MCF7 breast 72.5% | HCT-116 colon 72.4% | HCC-2998 colon 101% | KM12 colon 28.5%

N#Cc1c(NC(=O)c2ccccc2I)sc2c1CCCC2
active: MDA-MB-435 melanoma -4.69%
inactive: T-47D breast 61.4% | BT-549 breast 52.2% | SW-620 colon 21% | MCF7 breast 15% | HCT-116 colon 26.4% | HCC-2998 colon 71.6% | KM12 colon 34.2%

CCOC(=O)c1sc(-c2ccc(OS(=O)(=O)c3ccc(C(C)(C)C)cc3)c(C=O)c2)nc1C
inactive: T-47D breast 31.2% | BT-549 breast 53.6% | MDA-MB-435 melanoma 57.2% | SW-620 colon 19.9% | MCF7 breast 33.9% | HCT-116 colon 15.2% | HCC-2998 colon 52.4% | KM12 colon 17.9%

CC1(C)N=C(N)N=C(N)N1c1ccc(Cl)c(Cl)c1
inactive: T-47D breast 69.8% | BT-549 breast 42.9% | MDA-MB-435 melanoma 27.4% | SW-620 colon 43.1% | MCF7 breast 21.4% | HCT-116 colon 24.9% | HCC-2998 colon 20.8% | KM12 colon 38.8%

O=C1C=CC(=Nc2cc(Br)c(O)c(Br)c2)C=C1
inactive: T-47D breast 70.7% | BT-549 breast 55.1% | MDA-MB-435 melanoma 36.1% | SW-620 colon 46.4% | MCF7 breast 40.1% | HCT-116 colon 43.5% | HCC-2998 colon 102% | KM12 colon 94.7%

CCOC(=O)c1cnn2c(-c3ccc(Cl)cc3)nc(NCc3ccccc3)nc12
inactive: T-47D breast 43.3% | BT-549 breast 101% | MDA-MB-435 melanoma 56.2% | HCC-2998 colon 83.9% | KM12 colon 54%
active: SW-620 colon 4.94% | MCF7 breast 5.18% | HCT-116 colon -15.5%

COc1ccc(Cn2cnc3cc(C(=O)Nc4cccc5ccccc45)ccc32)c(OC)c1
active: MDA-MB-435 melanoma -44.5% [30 µM] | HCC-2998 colon 6.79% [30 µM] | KM12 colon 2.44% [30 µM]
inactive: T-47D breast 59.8% [30 µM] | BT-549 breast 30.8% [30 µM] | SW-620 colon 22.7% [30 µM] | MCF7 breast 11.8% [30 µM] | HCT-116 colon 10.3% [30 µM]
